Source: PubChem
Sfp inh – blocks B. subtilis Sfp PPTase activity | Q9F4F7 | Biochemical Sfp PPTase activity, qHTS | Potency, µM, hits mostly inhibitors | actives 3.5% (n = 310,000);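 note: the enzyme is Sfp with the accession as filed and its product quenches rhodamine fluorescence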
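Fluorescence-quenching assay: 15 nM Sfp-PPTase preincubated 15 min at room temperature with compound, then 5 uM rhodamine-CoA and 12.5 uM BHQ-2-labelled YbbR peptide added. Fluorescence (ex 525/em 598 nm) read at start and after 30 min; difference gives rate.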
HP1b binding inh – blocks HP1-beta chromodomain binding to methylated histone tails; AlphaScreen HP1-beta / biotin-H3K9me3 peptide binding; Potency, µM (highest dose often 114 µM), usual class: inhibitors; actives 0.56% (n = 390,000); note: nearly all actives have a fitted effect of over 70% in size
Target sequence (P83916 whole entry, looked up): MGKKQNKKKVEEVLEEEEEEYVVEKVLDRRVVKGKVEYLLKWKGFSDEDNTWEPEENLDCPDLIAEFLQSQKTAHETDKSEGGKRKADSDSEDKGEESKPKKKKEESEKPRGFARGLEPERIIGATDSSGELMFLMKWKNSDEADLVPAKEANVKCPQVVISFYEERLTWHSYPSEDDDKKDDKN
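HP1-beta protein (50 nM final) preincubated 30 min at room temperature with biotinylated H3(1-18)K9me3 peptide (50 nM) in PBS pH 7.4, 0.01% Tween-20, then compound added for 30 min. AlphaScreen streptavidin donor/nickel chelate acceptor beads (10 ug/mL final), 30 min dark, luminescence read.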
L3MBTL1 block – inhibitors of human L3MBTL1; Q9Y468; AlphaScreen L3MBTL1–H3K9me1 peptide binding; Potency, µM (doses to about 57.1 µM), most hits filed as inhibitors; actives 0.66% (n = 230,000); AID 485360; note: nearly all actives have a fitted effect of over 60% in size
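AlphaScreen assay: L3MBTL1 (50 nM final) was preincubated 30 min at room temperature with biotinylated H3(1-15)K9me1 peptide (75 nM final), then 30 min with library compounds; streptavidin donor and nickel chelate acceptor beads (10 ug/mL final) added, 30 min dark.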
BAZ2B block – blocks human BAZ2B; Potency, µM (highest dose often 114 µM), most hits filed as inhibitors; AlphaScreen BAZ2B-H3K14Ac peptide displacement; Q9UIF8; actives 4.4% (n = 360,000); AID 504333; note: nearly all actives have a fitted effect of over 60% in size
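Protein-peptide AlphaScreen: BAZ2B 50 nM, b-H3K14Ac 50 nM, 1x PBS pH 7.4 + 0.01% Tween-20. Preincubation 30 min RT; cpd 30 min RT (top 110 uM); beads 20 min RT, light-protected.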
JMJD2A Tudor inh – inhibitors of human JMJD2A Tudor domain; O75164; AlphaScreen JMJD2A-Tudor / H3K4me3 peptide binding; Potency, µM (series often up to 114 µM), most hits filed as inhibitors; actives 4.4% (n = 390,000); AID 504339; note: nearly all actives have a fitted effect of over 50% in size
G9a block – inhibitors of human histone lysine methyltransferase G9a. Q96KQ7. G9a H3K9 monomethylation, AlphaScreen, 2 h. Potency, µM (doses to about 102 µM), actives largely listed as inhibitors. actives 8.8% (n = 350,000). AID 504332; note: nearly all actives have a fitted effect of over 75% in size
Target sequence (Q96KQ7 913-1193 limits assumed): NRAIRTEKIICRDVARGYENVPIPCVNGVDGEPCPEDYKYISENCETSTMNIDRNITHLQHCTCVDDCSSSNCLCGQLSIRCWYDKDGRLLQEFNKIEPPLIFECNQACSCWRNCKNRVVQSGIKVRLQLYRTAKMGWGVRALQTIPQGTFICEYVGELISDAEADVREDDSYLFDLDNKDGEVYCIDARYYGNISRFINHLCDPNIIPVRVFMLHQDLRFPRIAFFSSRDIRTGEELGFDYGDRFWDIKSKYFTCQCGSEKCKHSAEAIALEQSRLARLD
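AlphaScreen read-out: biotin-H3K9 peptide (500 nM) methylation by 20 nM enzyme with 20 uM SAM, 2 h at room temperature after 15 min compound preincubation; anti-monomethyl H3K9 antibody plus donor/acceptor beads, 10 min dark.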
Of the large screens only hits and unclear results are named; the others gave an inactive call. This is a sample that favours compounds with a hit; in the whole collection about 12% have one here. Calls come from the whole dose curve; as a rule, active = well fitted curve in the direction sought with a large enough effect; inconclusive = small, poorly fitted or top-dose-only effect, or another doubt; inactive = no such curve, though single readings can be large; an effect the other way counts as inactive or inconclusive.

O=C(O)Cc1ccc(C(=O)CSc2ccccc2)s1	L3MBTL1 block inconclusive, BAZ2B block 50µM, JMJD2A Tudor inh 56µM, G9a block 56µM
Cc1cc(C(=O)NNC(=S)NCc2ccccc2)no1	none (no result: L3MBTL1 block)
CCc1c(-c2ccccc2)nc2ccccc2c1C(=O)NCc1ccc(C)cc1	none (no result: Sfp inh, L3MBTL1 block)
Cc1nc2cc(-c3ccsc3-n3c(C)ccc3C)[nH]n2c(=O)c1Cl	Sfp inh inconclusive, BAZ2B block 50.1µM, JMJD2A Tudor inh inconclusive, G9a block inconclusive (no result: L3MBTL1 block)
S=c1nc(-c2sccc2OCc2ccc(Cl)cc2Cl)[nH][nH]1	Sfp inh inconclusive, BAZ2B block inconclusive, G9a block 44.7µM
O=C(Nc1ncccc1O)c1ccc(OCC2CCCO2)cc1 (configuration not stated)	BAZ2B block 79µM (no result: L3MBTL1 block)
COCCn1nnnc1C(c1ccccc1)N1CCN(c2ccccc2)CC1 (configuration not stated)	BAZ2B block 50µM, JMJD2A Tudor inh inconclusive, G9a block inconclusive
Cc1cc(=O)[nH]c(NN=C2C3CC4CC(C3)CC2C4)n1	Sfp inh 44.7µM, JMJD2A Tudor inh inconclusive, G9a block 2.51µM
Cc1cccnc1NC(=S)Nc1ccc(F)cc1F	Sfp inh 17.8µM, BAZ2B block inconclusive, G9a block 50.1µM
Cc1ccc2cccc(NC(=O)c3ccc(-c4cccc(Cl)c4Cl)o3)c2n1	none (no result: Sfp inh, L3MBTL1 block)
Cc1ccc(CSc2nnc(SCC(=O)N/N=C/C=C/c3ccco3)s2)cc1	Sfp inh 40µM, L3MBTL1 block inconclusive, BAZ2B block 50µM, G9a block inconclusive
Fc1ccccc1-c1csc(-c2cccnc2)n1	none (no result: L3MBTL1 block)
CCN(c1ccccc1)c1nc(N)nc(C#N)n1	none (no result: Sfp inh, L3MBTL1 block, BAZ2B block, G9a block)
O=C(O)COc1ccccc1/C=N/NC(=O)c1cccc(S(=O)(=O)N2CCOCC2)c1	Sfp inh inconclusive, BAZ2B block inconclusive, JMJD2A Tudor inh 40µM, G9a block 14µM
CCOc1ccccc1CNC(=O)C1CCN(Cc2cc3ccccc3n2Cc2ccccc2)CC1	none (no result: Sfp inh, L3MBTL1 block)
COC(=O)CSc1nc(N2CCOCC2)c2c(c1C#N)CC(C)(C)OC2	BAZ2B block inconclusive, G9a block inconclusive (no result: L3MBTL1 block)
CCCS(=O)(=O)N1CCN(CCCc2ccccc2)CC1	HP1b binding inh inconclusive, BAZ2B block 79µM, JMJD2A Tudor inh 5.6µM, G9a block 10µM
CCc1ccc(OC(=O)c2sc3ncn(Cc4cccc(F)c4)c(=O)c3c2C)cc1	none (no result: Sfp inh, L3MBTL1 block)
Cc1ccc2[nH]c(=O)c(CN(Cc3cccs3)Cc3nnnn3Cc3ccccc3)cc2c1	none
COc1ccc(OC)c(C(=O)c2ccc(C(=O)c3cc(OC)ccc3OC)cc2)c1	Sfp inh inconclusive (no result: L3MBTL1 block)
CCc1ccc(-c2cc(N)n(-c3ccccc3)n2)cc1	HP1b binding inh inconclusive, JMJD2A Tudor inh inconclusive, G9a block 44.7µM (no result: L3MBTL1 block, BAZ2B block)
COc1ccccc1CNC(=O)CNCCc1ccc(OC)c(OC)c1	HP1b binding inh inconclusive, BAZ2B block 50µM, JMJD2A Tudor inh 22µM (no result: G9a block)
Cc1ccc([N+](=O)[O-])cc1S(=O)(=O)NCCc1cn2ccccc2n1	none (no result: L3MBTL1 block, G9a block)
COc1ccc2[nH]c(C(=O)NCCCn3ccnc3)cc2c1	G9a block 50µM (no result: L3MBTL1 block)
Cc1ccc2c(c1)c1c3n2CCN(C(=O)C2CC2)C3CCC1 (configuration not stated)	Sfp inh inconclusive, BAZ2B block inconclusive, G9a block 39.8µM (no result: L3MBTL1 block)
COc1ccc(N2CCN(C(=O)C3CCCN(c4ncnc5c4nc4n5CCCCC4)C3)CC2)cc1 (configuration not stated)	BAZ2B block 28µM, JMJD2A Tudor inh inconclusive (no result: L3MBTL1 block, G9a block)
CCOC(=O)c1oc2c(c1C)-c1nn(Cc3cccc(Cl)c3)cc1CC2	none (no result: Sfp inh, L3MBTL1 block)
CN(C)/C=N/c1nc(-c2ccc3c(c2)OCO3)cs1	none
CCN(CC)[C@@H](C)CN1c2ccccc2Sc2ccccc21	G9a block 8.9µM (no result: HP1b binding inh, L3MBTL1 block, BAZ2B block, JMJD2A Tudor inh)
CCc1ccc(S(=O)(=O)c2nnn3c2nc(NC2CCCCCC2)c2sccc23)cc1	none (no result: Sfp inh, L3MBTL1 block)
